Measurements reported in PubChem BioAssay.
Values joined by “and” are separate entries in the source; they are usually repeats but may differ in a detail not shown here. Equal values may be shown once. Active and inactive are the calls of the source. Cut-off read from the data, not from the text of the source, unless noted: active = inhibition above about 80%; inactive = the rest.

What was measured:
[1] = LFS_MB_P medulloblastoma growth inhibition, cell-based, chromothripsis tumors, cisplatin or BGB combos (AID 1671449); conditions: LFS_MB_P medulloblastoma cells;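 note: cells exposed for 96 hours; 0% = vehicle DMSO and 100% = killing by high DMSO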
[2] = HDN33 neuroblastoma growth inhibition, cell-based, chromothripsis tumors, cisplatin or BGB combos (AID 1671450); conditions: HDN33 neuroblastoma cells, stronger effect = higher value;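 note: cells exposed to compound for four days; 0% = vehicle DMSO and 100% = cell killing by high DMSO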
[3] = ICB984 medulloblastoma cell growth inhibition, synergistic combos for chromothripsis tumors, cisplatin or BGB combos (AID 1671451; call rule not given here;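 note: cells exposed for 96 hours before readout; 0% = vehicle DMSO and 100% = killing by high DMSO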); conditions: ICB984 medulloblastoma cells, drug combinations, stronger effect = higher value
[4] = LFS_MB_1R medulloblastoma cell growth inhibition, synergistic combos for chromothripsis tumors, cisplatin or BGB combos (AID 1671452); conditions: LFS_MB_1R medulloblastoma cells, stronger effect = higher value;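 note: cells exposed for 96 hours before readout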
[5] = HTB85 osteosarcoma cell growth inhibition, synergistic combos for chromothripsis tumors, BGB or cisplatin IC20 combos (AID 1671453); conditions: HTB85 osteosarcoma cells, drug combinations, stronger effect = higher value;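 note: cells exposed for 96 hours before readout; 0% = vehicle DMSO and 100% = high DMSO killing control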
[6] = CRL2098 osteosarcoma cell growth inhibition, synergistic combos for chromothripsis tumors, BGB or cisplatin IC20 combos (AID 1671454); conditions: CRL2098 osteosarcoma cells, drug combinations, stronger effect = higher value;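 note: cells exposed for 96 h before readout; 0% = vehicle DMSO and 100% = killing by high DMSO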
[7] = HD-MB03 medulloblastoma cell growth inhibition, synergistic combos for chromothripsis tumors, BGB or cisplatin IC20 combos (AID 1671455; in the data active = inhibition above about 83%;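 note: 0% = vehicle DMSO and 100% = high DMSO as cytotoxic control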); conditions: HD-MB03 medulloblastoma cells, stronger effect = higher value
[8] = UWB1.289 ovarian carcinoma cell growth inhibition, synergistic combos for chromothripsis tumors, BGB or cisplatin combos (AID 1671456); conditions: UWB1.289 ovarian carcinoma cells, stronger effect = higher value;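 note: cells exposed to compound for four days; 0% = vehicle DMSO and 100% = killing by high DMSO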
[9] = LFS_MB_2R medulloblastoma cell growth inhibition, synergistic combos for chromothripsis tumors, cisplatin combos (AID 1671457); conditions: LFS_MB_2R medulloblastoma cells, stronger effect = higher value;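 note: cells exposed to compound for four days before readout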
[10] = MDA-MB-436 breast carcinoma cell growth inhibition, synergistic combos for chromothripsis tumors, BGB or cisplatin combos (AID 1671458; call rule not given here;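 note: cells exposed for 96 hours; 0% = vehicle DMSO and 100% = killing by high DMSO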); conditions: MDA-MB-436 breast carcinoma growth inhibition, drug combinations, stronger effect = higher value
[11] = UWB1.289_BRCA1 ovarian cancer growth, cell-based, BGB or cisplatin combinations (AID 1671459); conditions: UWB1.289 BRCA1 ovarian carcinoma, drug combinations, stronger effect = higher value
[12] = human astrocyte viability loss, single and combined drugs, cytotoxicity control for chromothriptic childhood tumor combination screen, cell-based, BGB or cisplatin IC20 combos (AID 1671460); conditions: Human astrocytes, drug combinations, stronger effect = higher value;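 note: cells exposed to compounds for 96 hours before viability readout; 0% = vehicle and 100% = killing control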
[13] = growth inhibition of BT084 medulloblastoma cells, cell-based, ICGC_MB145, cisplatin and BGB IC40 combos (AID 1671461); conditions: drug combinations, stronger effect = higher value;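 note: cells exposed to drugs for 96 hours; 0% = vehicle DMSO and 100% = high DMSO full killing control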
[14] = growth inhibition of RCMB18 medulloblastoma cells, cell-based, cisplatin and BGB IC40 combos (AID 1671462); conditions: stronger effect = higher value;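 note: cells exposed to compound for four days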
[15] = growth inhibition of CRL1545 osteosarcoma cells, cell-based, cisplatin and BGB IC20 combos (AID 1671464); conditions: stronger effect = higher value;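 note: cells exposed to compound for 96 hours before readout; 0% = vehicle DMSO and 100% = high DMSO killing control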
[16] = measured here: combination with BGB IC40, at 0.05 µM
[17] = measured here: with BGB IC20 combination, at 0.5 µM
[18] = measured here: with cisplatin IC20 combination, at 0.5 µM
[19] = measured here: combination with cisplatin, at 0.5 µM
[20] = measured here: combination with cisplatin, at 5 µM

Cn1cnc2[nH]c(=O)[nH]c(=O)c21
inhibition ([1]; at 0.5 µM, stronger effect = higher value): -31.2% (inactive) | inhibition ([1]; measured here: combination with BGB IC20, at 0.005 µM): -23.8% | inhibition ([1]; measured here: combination with BGB IC40, at 0.005 µM): -24.9% | inhibition [1, 16]: -15.5% | inhibition ([1]; measured here: combination with cisplatin, at 0.5 µM, stronger effect = higher value): -52.2% | inhibition ([1]; measured here: combination with cisplatin, at 5 µM, stronger effect = higher value): -16.9% | inhibition ([2]; BGB combo, at 5 µM): -14.9% | inhibition ([2]; at 0.5 µM): -29.3% (inactive) | inhibition ([2]; cisplatin combo, at 5 µM): -9.77% | inhibition [2, 17]: -37.1% | inhibition [2, 18]: -7.77% | inhibition ([2]; single agent, at 5 µM): -7.59% | inhibition ([3]; BGB IC20 combo, at 0.005 µM): -15.3% | inhibition ([3]; BGB IC40 combo, at 0.005 µM): -28.7% | inhibition ([3]; BGB IC40 combo, at 0.05 µM): -16.7% | inhibition ([3]; at 0.5 µM): -24.9% (inactive) | inhibition ([3]; cisplatin combo, at 0.05 µM): -16.7% | inhibition ([3]; cisplatin combo, at 0.5 µM): -33.2% | inhibition ([3]; cisplatin combo, at 5 µM): -13.6% | inhibition ([3]; measured here: 5 uM single agent, at 5 µM): 2.87% | inhibition ([4]; at 0.5 µM): -24.6% (inactive) | inhibition [4, 16]: -0.159% | inhibition [4, 19]: 11.9% | inhibition [4, 20]: -7.74% | inhibition ([5]; at 0.5 µM): -29.8% (inactive) | inhibition ([5]; measured here: with BGB IC20, at 0.5 µM): -76.7% | inhibition ([5]; measured here: with BGB IC20, at 5 µM): -27.8% | inhibition ([5]; measured here: with cisplatin IC20, at 0.5 µM): 0.051% | inhibition ([5]; measured here: with cisplatin IC20, at 5 µM): 18.6% | inhibition ([5]; single agent, at 5 µM): -24.4% | inhibition ([6]; at 0.5 µM): -69.2% (inactive) | inhibition ([6]; measured here: combination with BGB at IC20, at 0.5 µM): -77.5% | inhibition ([6]; measured here: combination with cisplatin at IC20, at 0.5 µM): -102% | inhibition ([7]; at 0.5 µM): -10.2% (inactive) | inhibition ([7]; measured here: combo with BGB at IC20, at 0.5 µM): -8.65% | inhibition ([7]; measured here: combo with cisplatin at IC20, at 0.5 µM): -11.2% | inhibition ([8]; at 0.5 µM): -8.42% (inactive) | inhibition ([8]; measured here: inhibition with BGB combination, at 0.05 µM): -20.6% | inhibition ([8]; measured here: inhibition with cisplatin combination, at 0.05 µM): -21.4% | inhibition ([9]; at 0.5 µM): -6.27% (inactive) | inhibition [9, 19]: -10.9% | inhibition [9, 20]: -15.8% | inhibition ([10]; at 0.5 µM): -15.1% (inactive) | inhibition ([10]; measured here: BGB combination, at 0.5 µM): -7.33% | inhibition ([10]; measured here: BGB combination, at 5 µM): -1.97% | inhibition ([10]; measured here: cisplatin combination, at 0.5 µM): -35.1% | inhibition ([10]; measured here: cisplatin combination, at 5 µM): -7.26% | inhibition ([11]; BGB combination, concentration series, at 5 µM): -2.15% | inhibition ([11]; at 0.5 µM): -8.08% (inactive) | inhibition ([11]; cisplatin combination, concentration series, at 5 µM): 4.95% | inhibition ([12]; at 0.5 µM): 14% (inactive) | inhibition ([12]; measured here: combo with BGB IC20, at 0.5 µM): 17.9% | inhibition ([12]; measured here: combo with cisplatin IC20, at 0.5 µM): 4.38% | inhibition ([13]; at 0.5 µM): -17.3% (inactive) | inhibition ([13]; cisplatin combination, at 0.5 µM): -7.22% | inhibition ([13]; cisplatin combination, at 5 µM): -68.1% | inhibition ([13]; measured here: BGB IC40 combination 0.05 uM, at 0.05 µM): -20.6% | inhibition ([13]; single agent, at 5 µM): -30.4% | inhibition ([14]; at 0.5 µM): -15.8% (inactive) | inhibition ([14]; cisplatin combo, at 5 µM): -20.1% | inhibition ([14]; measured here: BGB IC40 combination, at 0.05 µM): -17.4% | inhibition [14, 19]: -33.2% | inhibition ([14]; single agent, at 5 µM): -24.4% | inhibition ([15]; at 0.5 µM): -15.4% (inactive) | inhibition [15, 17]: 4.76% | inhibition [15, 18]: -25.6% | inhibition ([15]; single agent, at 0.05 µM): -33.9% | inhibition ([15]; single agent, at 5 µM): -5.96%

CCc1c2c(nc3ccc(OC(=O)N4CCC(N5CCCCC5)CC4)cc13)-c1cc3c(c(=O)n1C2)COC(=O)C3(O)CC (stereo not given)
inhibition [1, 16]: -19.5% and -4.73% and -44.6% | inhibition ([13]; at 0.5 µM): -22.5% (inactive) and 1.41% (inactive) and -20.7% (inactive)
